Bioassay records: PubChem BioAssay, Broad Institute
BioA inh: inhibitors of Mycobacterium tuberculosis BioA enzyme; purified M. tuberculosis BioA enzyme, plate reader; 0.096% of 360,000 active; inhibition, % at 9.99 µM; AID 602481; in the data active means inhibition above about 40%
Y pestis TopoI: blocks Yersinia pestis topoisomerase I activity. Y. pestis Topo-I cleavage product accumulation, plate reader. activity, % at 10 µM. 0.064% of 360,000 active. AID 504884; in the data active means activity above about 50%, passing the limit was not always enough
TcdB GH inh: TcdB glycohydrolase inhibition; TcdB glycohydrolase enzymatic assay, plate reader; inhibition, % at 9.99 µM; 0.24% of 350,000 active; in the data active means inhibition above about 10%
Starred values were filed as active, the others as inactive; . = no result shown. Hits are enriched below; roughly 0.32% of the tested compounds scored in any of these assays.

SMILES	BioA inh	Y pestis TopoI	TcdB GH inh
COC(=O)C(Cc1ccccc1)NC(=O)CSc1nc(C)cc(=O)[nH]1 (stereo not drawn)	0.3	6.1	22.0*
COc1ccc(S(=O)(=O)Nc2ccc3c(c2)C(=O)N([C@H](C)CO)C[C@@H](C)[C@@H](CN(C)CC2CC2)O3)cc1	5.9	.	-4.1
CN1/C(=C/C=C/c2n(C)c3cc([N+](=O)[O-])c([N+](=O)[O-])cc3[n+]2C)C(C)(C)c2ccccc21	11.7	-17.5	12.5*
O=C(O)c1ccc(/C=N/NC(=S)NCCN2CCOCC2)cc1	-1.5	1.2	10.6*
Nn1c(SCc2ccccc2F)nnc1-c1ccccn1	0.4	1.2	13.7*
C[C@H]1CN([C@@H](C)CO)C(=O)c2cc(C#CCN(C)C)cnc2O[C@@H]1CN(C)C(=O)c1ccc2c(c1)OCO2	4.2	.	-0.3
Nc1c(C(=O)c2ccccc2)sc2c1c(=O)[nH]c(=O)n2-c1ccccc1	-1.0	24.0	.
O=C(Nc1ccccc1)N(CCN1CCOCC1)Cc1cccc(Cl)c1	.	72.6*	-1.8
CC(=O)N1[C@@H]2Cn3c(ccc(C4=CCCC4)c3=O)[C@H]1[C@@H](C(=O)N[C@H](C)c1ccccc1)[C@@H]2CO	0.0	.	1.0
Cc1c(C(=O)OCC(=O)N(CC(C)C)c2c(N)n(Cc3ccccc3)c(=O)[nH]c2=O)oc2ccccc12	-0.8	82.0*	4.8
CCCNC(=O)N(C)C[C@H]1Oc2cc(C#CCN(C)C)ccc2S(=O)(=O)N([C@@H](C)CO)C[C@@H]1C	1.8	.	-0.4
C[C@H](CO)N1C[C@H](C)[C@@H](CN(C)C(=O)Cc2ccccc2)OCCCC[C@H](C)Oc2ccc(NS(=O)(=O)c3ccc(F)cc3)cc2C1=O	-1.4	.	.
CCOC(=O)C1=C(CN2CCN(C(=O)c3ccco3)CC2)NC(=O)NC1c1ccc(OC(C)C)cc1 (stereo not drawn)	44.3*	25.1	1.8
NC(=O)c1ccc2c(=O)c(O)c(-c3cc(Cl)c(N)c(Cl)c3)[nH]c2c1	0.2	-8.8	12.6*
Cc1cc(=O)[nH]c(SCC(=O)NNC(=O)Cc2ccccc2)n1	.	7.8	-0.2
COc1ccc(-c2ccc3c(c2)[C@H]2[C@H](CCN2C(=O)C2CC2)[C@@H](CO)N3C)cc1	1.2	.	14.6*
CC1CC(=O)N(c2ccc(NCCc3ccccc3)c([N+](=O)[O-])c2)C1=O (stereo not drawn)	-2.2	16.4	0.8
C[C@H]1CN([C@@H](C)CO)C(=O)c2cc(NS(=O)(=O)c3ccc(Cl)cc3)ccc2O[C@@H]1CN(C)S(=O)(=O)c1ccc(Cl)cc1	-1.1	.	0.4
CC(=O)Nc1ccc(Oc2nc(-c3ccccn3)nc3ccccc23)cc1	.	-1.2	28.2*
CO[C@H]1CN(C)C(=O)c2ccc(NC(=O)c3ccc4c(c3)OCO4)cc2OC[C@@H](C)N(CCC(F)(F)F)C[C@@H]1C	0.0	.	0.6
CCCc1cc(-c2n[nH]c(C(=O)OCC)c2-c2cscn2)c(O)cc1O	3.6	16.8	21.5*
CN(C)C(=O)[C@H]1[C@H](CO)[C@H]2Cn3c(ccc(-c4cccc(F)c4)c3=O)[C@H]2N1C(=O)c1cnccn1	-2.0	.	-18.4
CO[C@H]1CC[C@@H]2CCN(C)C(=O)CCCN(C)C(=O)c3cccc(C#N)c3OC[C@@H]1O2	-1.9	.	-0.7
Cc1cc(C(=O)Nc2ncc(C)s2)c2ccccc2n1	.	-0.6	10.0*
CN1CCN(CC(=O)Nc2cc(N(C)C)nc3ccccc23)CC1	.	-14.3	12.8*
SMILES	BioA inh	Y pestis TopoI	TcdB GH inh
Cc1cc(-c2ccc(NS(=O)(=O)c3ccccc3)c(C)c2)ccc1NS(=O)(=O)c1ccccc1	-0.9	-5.2	11.9*
Cc1ccc(S(=O)(=O)N[C@H]2CC[C@H](CCNC(=O)c3ccc4c(c3)OCO4)O[C@@H]2CO)cc1	3.6	.	0.0
Nc1ccc2c(c1)C(=NO)c1ccccc1-2	-2.0	-3.2	1.2
CCCC#Cc1ccc2c(c1)O[C@H](CN(C)C(=O)c1cnccn1)[C@@H](C)CN([C@@H](C)CO)S2(=O)=O	0.9	.	0.4
Cc1ccc(S(=O)(=O)N2CCOCC2)cc1C(=O)NCCCN1CCCC1=O	-4.0	-3.0	10.6*
O=C(NCCCN1CCCC1=O)c1cc(S(=O)(=O)N2CCN(c3ccccc3)CC2)ccc1Cl	3.7	7.8	-0.7
COc1ccc(NC2CCCN(C(=O)CN3CCOC3=O)C2)cc1 (stereo not drawn)	0.4	-3.0	1.0
C[C@@H]1CN([C@H](C)CO)C(=O)c2cc(NS(=O)(=O)c3cn(C)cn3)ccc2O[C@@H](C)CCCCO[C@@H]1CN(C)C(=O)c1ccncc1	.	.	-0.3
CC(=O)Nc1cccc(Oc2nc(-c3ccccn3)nc3ccccc23)c1	-0.3	13.9	1.3
COc1ccc(-c2ccc3c(c2)[C@@H]2[C@@H](CCN2C(=O)C2CC2)[C@H](CO)N3C)cc1	-2.2	.	13.0*
COc1ccc(-c2n[nH]c3c2C(c2ccc(OC)c(OC)c2)N(c2ccccc2)C3=O)cc1 (stereo not drawn)	65.3*	3.3	.
C[C@@H]1CN([C@@H](C)CO)C(=O)Cc2cc(NC(=O)CCN3CCOCC3)ccc2O[C@@H]1CN(C)C(=O)Nc1ccccc1	-1.8	.	.
Cn1c(SCc2nnc(-c3ccccc3)o2)nc2ccccc21	.	6.8	13.0*
C[C@@H]1CCCCO[C@H](CN(C)S(=O)(=O)c2ccc(F)cc2)[C@@H](C)CN([C@@H](C)CO)C(=O)c2cc(NS(=O)(=O)c3ccccc3)ccc2O1	-1.8	.	0.5
COc1cccc(S(=O)(=O)Nc2ccc3c(c2)OC[C@@H](C)N(Cc2cc(F)ccc2F)C[C@@H](C)[C@H](OC)CN(C)C3=O)c1	-1.9	.	-1.6
C[C@H]1CN([C@@H](C)CO)C(=O)Cc2cc(NC(=O)C3CC3)ccc2O[C@H]1CN(C)Cc1ccc(C(=O)Nc2ccccc2N)cc1	0.2	.	-0.3
O=C(CCN1CCCCC1)NCC[C@@H]1CC[C@H](NS(=O)(=O)c2cccc(F)c2)[C@H](CO)O1	-3.0	.	0.5
COc1ccc(-c2ccc3c(c2)[C@H]2[C@H](CCN2C(=O)C2CC2)[C@H](CO)N3C)cc1	1.0	.	-0.4
CCC(=O)N(C)C[C@@H]1Oc2cc(C#CC3CC3)ccc2S(=O)(=O)N([C@H](C)CO)C[C@H]1C	-0.4	.	1.3
O=C1CC2(CCN(C(=O)C3CC(=O)N(c4ccccc4)C3)CC2)Oc2ccccc21 (stereo not drawn)	28.5	12.7	1.0
CN(C[C@@H]1N[C@H](CO)[C@@H]1c1ccc(-c2cccc(F)c2)cc1)C(=O)C1CCC1	1.1	.	-1.1
C[C@H](CO)N1C[C@H](C)[C@@H](CN(C)C(=O)Nc2ccc3c(c2)OCO3)Oc2ccc(NC(=O)CCCN(C)C)cc2C1=O	.	.	1.4
C[C@H]1CN([C@@H](C)CO)C(=O)Cc2cc(NC(=O)C3CC3)ccc2O[C@@H]1CN(C)S(=O)(=O)c1ccccc1	0.5	.	0.2
Cc1cc(N)ccc1NC(=O)c1ccccc1	-0.8	9.5	.
Cn1ncc([N+](=O)[O-])c1C(=O)NCc1ccccc1	.	7.2	3.2
SMILES	BioA inh	Y pestis TopoI	TcdB GH inh
C[C@H]1CCCCO[C@@H](CN(C)C(=O)Nc2ccccc2)[C@@H](C)CN([C@@H](C)CO)C(=O)c2cc(NC(=O)c3ccccc3)ccc2O1	-0.2	.	-0.3
O=C(O)CNC(=O)c1cccc(C(F)(F)F)c1	.	-3.7	1.2
COc1ccc(Cl)cc1NC(=O)CN(C)C(=O)c1cc2c(s1)CCCC2	1.7	2.2	11.6*
Cc1ccccc1C(C(=O)NC1CCCCC1)N(C(=O)c1ccccn1)c1cccnc1 (stereo not drawn)	-1.2	1.2	13.8*
COC(=O)C[C@@H]1C[C@@H]2c3cc(NC(=O)C4CCC4)ccc3O[C@@H]2[C@@H](CO)O1	0.6	.	2.4
S=C(NCCN1CCOCC1)N/N=C/c1cccs1	.	0.9	1.0
O=C(COc1c(Br)cc(Br)c2cccnc12)N1CCc2ccccc2C1	1.9	57.2*	2.3
